Broadly, the viability is a read-out of living cells in per cent, often relative to untreated cells.

Assay [1] can be described thus: reducers of endogenous Her2 protein level, primary screen, SKBR3 breast tumor cells, AlphaScreen, ATP viability (AID 461).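 For Her2 level: lower value means less Her2 protein in the cells.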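 For viability: percent of carrier control wells set as 100% viability.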 To be noted: 18-24 h, measured here: SKBR3 viability, ATP luminescence, at 10 µM.
Assay [2] has as its target Receptor tyrosine-protein kinase erbB-2 (Homo sapiens) (UniProt P04626). The description is as above. To be noted: 18-24 h, at 10 µM, stronger effect = lower value.
A short description of assay [3]: SK-BR-3 cell growth inhibitors, pilot screen, 24 h, human (AID 572;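 active = viability at or below 10% of carrier control in both of two separate runs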;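 note: compound exposure lasted between 18 and 24 h rather than exactly 24 h; 100% = carrier-treated control wells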). The note with it: SK-BR-3 viability, CellTiter-Glo luminescence, at 10 µM, stronger effect = lower value. In general terms: Cellular ATP, detected with luciferase, serves as a proxy for viable cell number.
A short description of assay [4]: HUVEC growth inhibition – cell-based, human, primary screen (AID 575;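 active = viability at or below 30% in both replicate assays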;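 note: 100% = median of untreated cell wells with 0.1% DMSO on each plate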). The note with it: HUVEC proliferation, CellTiter-Glo luminescence, 72 h; at 10 µM; stronger effect = lower value.
A short description of assay [5]: growth inhibitors of H69AR lung tumor, primary screen, human, duplicate replicates (AID 580;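 active = viability at or under a set limit in both replicates, limit being median viability minus 3 SD, cut at about 48% in these data, passing the limit was not always enough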;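 note: 100% = mean luminescence of untreated wells and 0% = no signal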). The note with it: H69AR lung tumor cells viability, ATP luminescence, 72 h; at 10 µM; stronger effect = lower value.
Assay [6] can be described thus: reversal of MRP1-mediated doxorubicin resistance, pilot screen, H69AR cells, doxorubicin co-treatment (AID 601;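 active = viability loss from added drug above about 55%, and viability with drug at most 40%, in both replicates, limit read from the data, passing the limit was not always enough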). To be noted: CellTiter-Glo, 72 h, at 10 µM; for differential viability (reversal): stronger effect = higher value.
Where [7] appears, read: H69AR cells + 2 uM doxorubicin, measured here: viability with 2 uM doxorubicin, stronger effect = lower value.
Where [8] appears, read: H69AR cells, compound alone cytotoxicity.

Activity calls are given as the source filed them.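 Rule for the calls, unless noted: active = Her2 level under about 52% in both replicate screens, with viability over 70% of control (limit read from the data); inconclusive = Her2 under the limit in one screen only, or viability under 70%; inactive = Her2 level above the set limit.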

Sequence of Receptor tyrosine-protein kinase erbB-2 (Homo sapiens) (P04626 whole entry, looked up): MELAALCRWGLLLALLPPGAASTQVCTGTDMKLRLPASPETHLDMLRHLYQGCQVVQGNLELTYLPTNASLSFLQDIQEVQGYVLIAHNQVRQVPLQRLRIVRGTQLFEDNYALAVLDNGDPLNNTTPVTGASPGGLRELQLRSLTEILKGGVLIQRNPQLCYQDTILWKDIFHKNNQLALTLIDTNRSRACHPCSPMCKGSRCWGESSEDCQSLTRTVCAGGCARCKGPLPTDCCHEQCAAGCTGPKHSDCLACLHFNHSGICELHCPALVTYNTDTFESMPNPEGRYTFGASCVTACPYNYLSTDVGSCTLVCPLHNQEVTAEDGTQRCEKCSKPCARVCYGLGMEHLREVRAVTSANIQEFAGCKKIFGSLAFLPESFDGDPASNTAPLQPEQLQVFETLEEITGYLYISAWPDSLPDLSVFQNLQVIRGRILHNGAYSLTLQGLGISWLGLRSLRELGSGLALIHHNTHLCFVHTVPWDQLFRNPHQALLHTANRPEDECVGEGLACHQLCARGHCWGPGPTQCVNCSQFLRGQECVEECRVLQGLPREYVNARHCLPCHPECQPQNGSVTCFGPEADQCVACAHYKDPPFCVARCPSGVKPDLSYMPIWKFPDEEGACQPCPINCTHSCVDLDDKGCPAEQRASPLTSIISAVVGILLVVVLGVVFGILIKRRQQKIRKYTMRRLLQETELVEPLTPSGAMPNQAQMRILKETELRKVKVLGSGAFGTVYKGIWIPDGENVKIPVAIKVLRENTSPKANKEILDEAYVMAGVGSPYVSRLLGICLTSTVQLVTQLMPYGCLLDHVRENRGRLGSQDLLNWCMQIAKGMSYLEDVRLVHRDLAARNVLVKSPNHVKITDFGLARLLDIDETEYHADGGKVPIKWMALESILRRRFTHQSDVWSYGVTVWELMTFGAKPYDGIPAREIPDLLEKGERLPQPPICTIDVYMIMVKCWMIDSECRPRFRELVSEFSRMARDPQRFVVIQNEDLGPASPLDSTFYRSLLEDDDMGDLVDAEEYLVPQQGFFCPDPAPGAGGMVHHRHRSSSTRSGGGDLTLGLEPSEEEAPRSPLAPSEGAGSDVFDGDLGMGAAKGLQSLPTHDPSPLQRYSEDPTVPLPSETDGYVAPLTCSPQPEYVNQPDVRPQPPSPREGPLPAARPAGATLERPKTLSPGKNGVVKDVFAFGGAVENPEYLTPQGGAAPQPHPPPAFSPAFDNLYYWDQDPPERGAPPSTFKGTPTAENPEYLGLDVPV

In the case of `CCC(NC(C)C)C(O)c1ccc(O)c(O)c1` (stereo unspecified), the viability in assay [1] is 87.5%; in assay [3], 87.5% (inactive); in assay [4], 105% (inactive); in assay [5] it was 85% (inactive); in assay [6] (setting [7]) it was 91.5%; in assay [6] (setting [8]) it was 85%. Moreover, in assay [2], the Her2 level was 88% (inactive). The differential viability (reversal) in assay [6] (H69AR cells + 2 uM doxorubicin) was -6.46% (inactive).
Take `C[C@H]1C[C@@H]2[C@H]([C@@H](O)C[C@@]3(C)[C@H]2CC[C@]3(O)C(=O)CO)[C@@]2(C)C=CC(=O)C=C12`: the viability in assay [1] is 115%; in assay [3] it was 115% (inactive); in assay [4], 93.8% (inactive); in assay [5], 88.1% (inactive); in assay [6] (setting [7]), 78.7%; in assay [6] (setting [8]), 88.1%. The Her2 level in assay [2] is 115% (inactive). In assay [6] (H69AR cells + 2 uM doxorubicin), the differential viability (reversal) is 9.38% (inactive).
On to `CS(=O)(=O)Nc1ccc([N+](=O)[O-])cc1Oc1ccccc1`, for which the viability in assay [1] was 118%; in assay [3], 118% (inactive); in assay [4] it was 106% (inactive); in assay [5] it was 108% (inactive); in assay [6] (setting [7]) it was 97.6%; in assay [6] (setting [8]) it was 108%. In assay [2], the Her2 level is 103% (inactive). For the same compound, in assay [6] (H69AR cells + 2 uM doxorubicin), the differential viability (reversal) is 10.3% (inactive).
Consider `CCCC(=O)Nc1ncnc2c1ncn2[C@@H]1O[C@@H]2COP(=O)(O)O[C@H]2[C@H]1OC(=O)CCC`, for which the viability in assay [1] was 102%; in assay [3] it was 102% (inactive); in assay [4], 109% (inactive); in assay [5] it was 104% (inactive); in assay [6] (setting [7]) it was 90.8%; in assay [6] (setting [8]), 104%. Further, in assay [2], the Her2 level was 104% (inactive). Moreover, the differential viability (reversal) in assay [6] (H69AR cells + 2 uM doxorubicin) is 13.3% (inactive).
Regarding `S=C(N=Nc1ccccc1)NNc1ccccc1`, the viability in assay [1] is 118%; in assay [3], 118% (inactive); in assay [4], 80% (inactive); in assay [5], 81.4% (inactive); in assay [6] (setting [7]), 88%; in assay [6] (setting [8]), 81.4%. The Her2 level in assay [2] was 90% (inactive). In addition, in assay [6] (H69AR cells + 2 uM doxorubicin), the differential viability (reversal) was -6.66% (inactive).
As for `CC1Cc2ccccc2N1NC(=O)c1ccc(Cl)c(S(N)(=O)=O)c1` (stereo unspecified), the viability was 93.5% in assay [1]; 93.5% (inactive) in assay [3]; 102% (inactive) in assay [4]; 91.4% (inactive) in assay [5]; 90% in assay [6] (setting [7]); 91.4% in assay [6] (setting [8]). The Her2 level in assay [2] is 105% (inactive). In assay [6] (H69AR cells + 2 uM doxorubicin), the differential viability (reversal) is 1.41% (inactive).
As for `CC(=O)Oc1cc(C(C)C)c(OCCN(C)C)cc1C`, the viability in assay [1] was 96.5%; in assay [3], 96.5% (inactive); in assay [4], 105% (inactive); in assay [5], 99% (inactive); in assay [6] (setting [7]), 97.8%; in assay [6] (setting [8]), 99%. Besides, the Her2 level in assay [2] was 118% (inactive). Also, the differential viability (reversal) in assay [6] (H69AR cells + 2 uM doxorubicin) was 1.28% (inactive).
For `Cc1cccc(CN2CCN(C(c3ccccc3)c3ccc(Cl)cc3)CC2)c1` (stereo unspecified), the viability is 83% in assay [1]; 83% (inactive) in assay [3]; 96.4% (inactive) in assay [4]; 96.8% (inactive) in assay [5]; 95.8% in assay [6] (setting [7]); 96.8% in assay [6] (setting [8]). In assay [2], the Her2 level was 93.5% (inactive). Besides, in assay [6] (H69AR cells + 2 uM doxorubicin), the differential viability (reversal) is 1.06% (inactive).
On to `CN1CCC(=C2c3ccccc3CC(=O)c3sccc32)CC1`, for which the viability in assay [1] was 96%; in assay [3], 96% (inactive); in assay [4] it was 76.4% (inactive); in assay [5] it was 91.4% (inactive); in assay [6] (setting [7]), 79.6%; in assay [6] (setting [8]), 91.4%. In assay [2], the Her2 level is 87% (inactive). For the same compound, the differential viability (reversal) in assay [6] (H69AR cells + 2 uM doxorubicin) was 11.8% (inactive).
On to `CN(C)CCOC(C)(c1ccccc1)c1ccccn1` (stereo unspecified), for which the viability was 79.5% in assay [1]; 79.5% (inactive) in assay [3]; 113% (inactive) in assay [4]; 93.5% (inactive) in assay [5]; 105% in assay [6] (setting [7]); 93.5% in assay [6] (setting [8]). Further, the Her2 level in assay [2] was 120% (inactive). The differential viability (reversal) in assay [6] (H69AR cells + 2 uM doxorubicin) was -11.6% (inactive).
Take `CC(=O)O[C@]1(C(C)=O)CC[C@H]2[C@@H]3C=C(C)C4=CC(=O)CC[C@]4(C)[C@H]3CC[C@@]21C`: the viability is 97% in assay [1]; 97% (inactive) in assay [3]; 113% (inactive) in assay [4]; 87.6% (inactive) in assay [5]; 64.3% in assay [6] (setting [7]); 87.6% in assay [6] (setting [8]). Also, the Her2 level in assay [2] was 88% (inactive). Also, the differential viability (reversal) in assay [6] (H69AR cells + 2 uM doxorubicin) is 23.2% (inactive).
For `Cc1nnc(NS(=O)(=O)c2ccc(N)cc2)s1`, the viability was 93.5% in assay [1]; 93.5% (inactive) in assay [3]; 105% (inactive) in assay [4]; 96.2% (inactive) in assay [5]; 107% in assay [6] (setting [7]); 96.2% in assay [6] (setting [8]). Moreover, the Her2 level in assay [2] is 126% (inactive). For the same compound, in assay [6] (H69AR cells + 2 uM doxorubicin), the differential viability (reversal) is -10.4% (inactive).
As to `CCCCN(CCCC)CCCOC(=O)c1ccc(N)cc1`, the viability was 92% in assay [1]; 92% (inactive) in assay [3]; 111% (inactive) in assay [4]; 90.7% (inactive) in assay [5]; 99.2% in assay [6] (setting [7]); 90.7% in assay [6] (setting [8]). Also, in assay [2], the Her2 level was 106% (inactive). Further, the differential viability (reversal) in assay [6] (H69AR cells + 2 uM doxorubicin) was -8.53% (inactive).
Take `CCCC(=O)Nc1ccc(OCC(O)CNC(C)C)c(C(C)=O)c1` (stereo unspecified): the viability was 100% in assay [1]; 100% (inactive) in assay [3]; 115% (inactive) in assay [4]; 101% (inactive) in assay [5]; 102% in assay [6] (setting [7]); 101% in assay [6] (setting [8]). Further, the Her2 level in assay [2] is 121% (inactive). In assay [6] (H69AR cells + 2 uM doxorubicin), the differential viability (reversal) was -0.95% (inactive).
As to `Nc1ccc2cn[nH]c2c1`, the viability was 100% in assay [1]; 100% (inactive) in assay [3]; 82.2% (inactive) in assay [4]; 93.1% (inactive) in assay [5]; 111% in assay [6] (setting [7]); 93.1% in assay [6] (setting [8]). Moreover, the Her2 level in assay [2] was 128% (inactive). The differential viability (reversal) in assay [6] (H69AR cells + 2 uM doxorubicin) is -18.1% (inactive).
In the case of `COc1cc2nc(N3CCN(C(=O)C4CCCO4)CC3)nc(N)c2cc1OC` (stereo unspecified), the viability is 100% in assay [1]; 100% (inactive) in assay [3]; 98.5% (inactive) in assay [4]; 91.6% (inactive) in assay [5]; 92% in assay [6] (setting [7]); 91.6% in assay [6] (setting [8]). Also, the Her2 level in assay [2] is 99% (inactive). The differential viability (reversal) in assay [6] (H69AR cells + 2 uM doxorubicin) is -0.44% (inactive).
Consider `O=C(CCCN1CC=C(n2c(=O)[nH]c3ccccc32)CC1)c1ccc(F)cc1`, for which the viability was 77% in assay [1]; 77% (inactive) in assay [3]; 98.4% (inactive) in assay [4]; 86.2% (inactive) in assay [5]; 75.1% in assay [6] (setting [7]); 86.2% in assay [6] (setting [8]). Further, the Her2 level in assay [2] was 103% (inactive). In addition, the differential viability (reversal) in assay [6] (H69AR cells + 2 uM doxorubicin) was 11.1% (inactive).

The values above are taken from PubChem BioAssay.
